Screens as filed in PubChem.
In the library only some 2.4% were active in any assay of this set; here they are far more common.
Pol eta inh: blocks human DNA polymerase eta activity. recombinant Pol eta, fluorescent DNA replication assay. Potency, µM (doses to about 114 µM), for inactives: at the top dose activity change, negative = inhibition, most hits filed as inhibitors. 390,000 tested, 1.2% active; also: % is scaled to controls: 0 for no effect and ±100 for the full control effect
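Pol eta (10 nM) was preincubated with compounds for 15 min at room temperature, after which fluorescent replication substrate (50 nM final) was added to start the reaction. Fluorescence was read kinetically at 0 and 10 min.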
Pol beta inh: blocks human DNA polymerase beta activity; P06746; Pol beta primer extension/strand displacement, fluorescence kinetic; Potency, µM (top dose mostly 114 µM), inactives show at the top dose activity change, negative = inhibition, hits mostly inhibitors; 340,000 tested, 1.3% active; also: % is scaled to controls: 0 for no effect and ±100 for the full control effect
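Human Pol beta at 10 nM; strand-displacement substrate 50 nM final. Compound exposure 15 min at room temperature before start, reaction 10 min at room temperature.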
POLI inh: DNA polymerase iota (human) inhibition | 390,000 tested, 1% active | Pol iota fluorescent replication assay, 10 min | Potency, µM (doses to about 115 µM), without a hit: at the highest dose activity, negative = inhibition, hits mostly inhibitors | AID 588590
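Fluorescent replication assay read twice, at 0 min and 10 min after adding 50 nM (final) substrate. Enzyme (10 nM) and compounds were first incubated 15 min at room temperature; enzyme-free buffer wells were negative controls.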
APE1 inh: inhibitors of human APE1 endonuclease; 350,000 tested, 0.35% active; recombinant APE1, TAMRA/BHQ-2 abasic DNA cleavage fluorescence; Potency, µM (doses to about 65.8 µM), for inactives: top-dose activity change, negative = inhibition, usual class: inhibitors; P27695;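 also: plate controls were vehicle for no effect and reference inhibitor for full effect; nearly all actives have a fitted effect of over 55% in size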
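APE1 at 0.75 nM preincubated 15 min at room temperature with compound. Reaction then started with 50 nM double-stranded THF-abasic substrate labelled with TAMRA/BHQ-2, and 525/598 nm fluorescence read kinetically. Activity taken as third-minus-first read difference, normalized to DMSO and NSC13755 controls.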
GLS inh: blocks human kidney-isoform glutaminase activity; GLS enzymatic activity, qHTS titration; Potency, µM (highest dose often 45.5 µM), inactives show at the top dose activity change, negative = inhibition, usual class: inhibitors; 410,000 tested, 0.21% active; AID 624170; also: % is scaled to controls: 0 for no effect and ±100 for the full control effect
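Glutamate formation by hKGA was monitored fluorometrically using coupled glutamate oxidase, HRP and Amplex Red. Substrate was added as 1 mM L-glutamine solution; incubation was 30 min at RT after an initial read.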
POLK inh: inhibitors of human DNA polymerase kappa. Q9UBT6. purified Pol kappa, fluorescent DNA synthesis assay, 10 min. Potency, µM (titrated, usually from 107 µM), for inactives: at the highest dose activity, negative = inhibition, usual class: inhibitors. 400,000 tested, 0.53% active; also: % is scaled to controls: 0 for no effect and ±100 for the full control effect
Target sequence (Q9UBT6 whole entry, looked up): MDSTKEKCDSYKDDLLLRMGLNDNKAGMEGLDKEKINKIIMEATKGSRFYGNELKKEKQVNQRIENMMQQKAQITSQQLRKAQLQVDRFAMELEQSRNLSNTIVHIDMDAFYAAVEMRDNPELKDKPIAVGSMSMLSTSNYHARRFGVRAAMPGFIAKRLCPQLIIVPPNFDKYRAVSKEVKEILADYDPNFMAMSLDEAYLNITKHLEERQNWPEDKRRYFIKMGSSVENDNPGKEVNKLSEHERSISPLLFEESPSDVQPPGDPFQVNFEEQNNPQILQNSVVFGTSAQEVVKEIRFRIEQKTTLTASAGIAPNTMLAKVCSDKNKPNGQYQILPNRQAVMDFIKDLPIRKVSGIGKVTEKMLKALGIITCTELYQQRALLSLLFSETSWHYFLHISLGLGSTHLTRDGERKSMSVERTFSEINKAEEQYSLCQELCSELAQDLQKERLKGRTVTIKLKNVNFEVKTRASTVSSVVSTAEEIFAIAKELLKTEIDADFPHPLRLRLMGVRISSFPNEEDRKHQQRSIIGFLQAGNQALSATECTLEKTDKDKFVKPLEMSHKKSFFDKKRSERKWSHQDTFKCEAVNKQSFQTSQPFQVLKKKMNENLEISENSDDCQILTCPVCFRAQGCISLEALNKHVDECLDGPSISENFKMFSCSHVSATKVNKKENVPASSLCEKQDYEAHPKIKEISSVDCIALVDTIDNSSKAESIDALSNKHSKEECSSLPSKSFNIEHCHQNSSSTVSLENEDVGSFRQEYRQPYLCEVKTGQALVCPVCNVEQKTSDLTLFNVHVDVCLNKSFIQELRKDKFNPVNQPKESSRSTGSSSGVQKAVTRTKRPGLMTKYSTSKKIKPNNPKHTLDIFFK
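Kinetic fluorescence screen: compound preincubated 15 min RT with 10 nM enzyme; 50 nM substrate (final) initiates; reads at 0/10 min.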
An asterisk follows results filed as active; ? = inconclusive; · = not tested or not shown; [ ] = another dose, or the depositor's remark. Calls follow the shape of the dose curve; as a rule, active = well fitted curve in the direction sought with a large enough effect; inconclusive = small, poorly fitted or top-dose-only effect, or another doubt; inactive = no such curve, though single readings can be large; an effect the other way counts as inactive or inconclusive. Potency is read from the fitted curve at half-maximal effect.

SMILES	Pol eta inh	Pol beta inh	POLI inh	APE1 inh	GLS inh	POLK inh
Cc1ccc(OCC(=O)Nc2cccc3ccc(C)nc23)c(C)c1	9%	0%	?	·	-8%	6%
Cc1ccc(Cn2ncc(Cl)c(Cl)c2=O)cc1	-4%	29%	-8%	-3%	0%	-11%
CCc1ccc(NC(=O)CO/N=C(\C)c2cc3ccccc3o2)cc1	-13%	1%	12%	-9%	-2%	-8%
N#CCC(=O)c1sccc1-n1cccc1	1%	-17%	?	?	2%	79µM*
COc1cc(/C=C(\C#N)c2nc3ccccc3[nH]2)ccc1OCc1cccc(C(F)(F)F)c1	·	3.5µM*	?	·	-3%	-6%
O=C1C=CC2(O[C@H](c3ccccc3)[C@@H](c3ccccc3)O2)[C@H](Sc2ccccc2O)C1	?	·	22µM*	·	-2%	-3%
COc1ccc(COc2ccsc2C(=O)Nc2ccc(Cl)c(Cl)c2)cc1	?	35µM*	45%	-2%	2%	-1%
O=C(CSc1nc2sccc2c(=O)[nH]1)N1CCN(c2ccccc2)CC1	50µM*	25µM*	?	-35%	19%	?
Cc1ccc(CCNC(=O)c2cc3c(s2)-c2c(C)cccc2OC3)cc1	?	3.5µM*	32%	·	11%	-2%
NC(=O)C1CN(S(=O)(=O)c2ccc(Cl)cc2F)c2ccccc2O1 (stereo unspecified)	-20%	63µM*	10%	8%	3%	2%
O=C(Cn1ncc2c3ccccc3n(Cc3cccc(Cl)c3)c2c1=O)NC1CCCCCC1	?	13µM*	?	·	3%	-15%
Cc1cc(NC(=O)C2CC(c3cccc(Br)c3)=NO2)no1 (stereo unspecified)	-5%	-29%	-16%	3%	-4%	-9%
CC(=O)c1c(C)nc(-c2ccc(Cl)cc2)nc1N=CN(C)C	-15%	35µM*	-1%	1%	-8%	-16%
O=c1cc(CSc2n[nH]c(-c3ccncc3)n2)nc2sccn12	?	10µM*	50µM*	-20%	-11%	?
O=c1[nH]c(Nc2ccccc2Cl)cc2ccccc12	-14%	·	1%	·	13%	-8%
O=C(CSc1ccccc1Cl)NC1CCCc2ccccc21 (stereo unspecified)	-7%	13µM*	95%	-11%	2%	-14%
Cc1ccc(S(=O)(=O)c2cc3c(=O)n4ccccc4nc3n(Cc3ccco3)c2=N)cc1C	-25%	8.9µM*	?	-1%	0%	-4%
Cn1nc(-c2ccc(Cl)cc2)c2cc(C(=O)NCCCN3CCCC3)sc21	9%	50µM*	?	-11%	9%	-25%
CC(C)n1cnc2c(NCc3ccccc3)cc(N[C@H](C)CO)cc21	?	·	?	7%	-5%	-9%
O=c1cc2c(nn1Cc1c(Cl)cccc1Cl)-c1ccccc1CC2	7%	-4%	?	?	-3%	-1%
N#CC1=C(N)Oc2cc(N)ccc2C1C1CC=CCC1 (stereo unspecified)	-17%	11%	-6%	0%	5%	-8%
Cc1ccc2ccc3cc(C(=O)Nc4ccc(C)c(F)c4)nc3c2[nH]1	-11%	?	89µM*	·	0%	-15%
CC1CCc2ccccc2N1C(=N)N(C)C (stereo unspecified)	-4%	0%	121%	4%	-5%	3%
CC1(C)S[C@@H]2[C@H](NC(=O)C(N)c3ccccc3)C(=O)N2[C@H]1C(=O)O (stereo partly specified)	·	·	·	13µM*	·	-7%[12 µM]
COCc1cc(C)nc(N/N=C/c2ccc(-c3ccc(C(=O)O)c(Cl)c3)o2)c1C#N	·	22µM*	·	?	·	·
O=C(CN1C(=O)NC2(CCCC2)C1=O)OCc1ccccc1	-3%	·	21%	24%	0%	-7%
N#Cc1cccc(S(=O)(=O)NCC(=O)OCC(=O)c2ccc[nH]2)c1	-24%	?	107%	-4%	-3%	-11%
